High-throughput results deposited in PubChem by National Center for Advancing Translational Sciences (NCATS).
Only some compounds are listed: those with a hit (about 0.9% of all), similar ones and a draw of the others.
BLM inh – qHTS Assay for Inhibitors of Bloom's syndrome helicase (BLM) | RecQ-like DNA helicase BLM (Homo sapiens), P54132 | recombinant BLM DNA unwinding, fluorescence dequenching | Potency, µM (series often up to 56.1 µM), inactives show at the top dose activity change, negative = inhibition, usual class: inhibitors | 350,000 compounds, 0.2% hits | AID 2528, 2010;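 further: plate controls were vehicle for no effect and no enzyme for full effect; nearly all actives have a fitted effect of over 35% in size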
Target sequence (P54132 whole entry, looked up): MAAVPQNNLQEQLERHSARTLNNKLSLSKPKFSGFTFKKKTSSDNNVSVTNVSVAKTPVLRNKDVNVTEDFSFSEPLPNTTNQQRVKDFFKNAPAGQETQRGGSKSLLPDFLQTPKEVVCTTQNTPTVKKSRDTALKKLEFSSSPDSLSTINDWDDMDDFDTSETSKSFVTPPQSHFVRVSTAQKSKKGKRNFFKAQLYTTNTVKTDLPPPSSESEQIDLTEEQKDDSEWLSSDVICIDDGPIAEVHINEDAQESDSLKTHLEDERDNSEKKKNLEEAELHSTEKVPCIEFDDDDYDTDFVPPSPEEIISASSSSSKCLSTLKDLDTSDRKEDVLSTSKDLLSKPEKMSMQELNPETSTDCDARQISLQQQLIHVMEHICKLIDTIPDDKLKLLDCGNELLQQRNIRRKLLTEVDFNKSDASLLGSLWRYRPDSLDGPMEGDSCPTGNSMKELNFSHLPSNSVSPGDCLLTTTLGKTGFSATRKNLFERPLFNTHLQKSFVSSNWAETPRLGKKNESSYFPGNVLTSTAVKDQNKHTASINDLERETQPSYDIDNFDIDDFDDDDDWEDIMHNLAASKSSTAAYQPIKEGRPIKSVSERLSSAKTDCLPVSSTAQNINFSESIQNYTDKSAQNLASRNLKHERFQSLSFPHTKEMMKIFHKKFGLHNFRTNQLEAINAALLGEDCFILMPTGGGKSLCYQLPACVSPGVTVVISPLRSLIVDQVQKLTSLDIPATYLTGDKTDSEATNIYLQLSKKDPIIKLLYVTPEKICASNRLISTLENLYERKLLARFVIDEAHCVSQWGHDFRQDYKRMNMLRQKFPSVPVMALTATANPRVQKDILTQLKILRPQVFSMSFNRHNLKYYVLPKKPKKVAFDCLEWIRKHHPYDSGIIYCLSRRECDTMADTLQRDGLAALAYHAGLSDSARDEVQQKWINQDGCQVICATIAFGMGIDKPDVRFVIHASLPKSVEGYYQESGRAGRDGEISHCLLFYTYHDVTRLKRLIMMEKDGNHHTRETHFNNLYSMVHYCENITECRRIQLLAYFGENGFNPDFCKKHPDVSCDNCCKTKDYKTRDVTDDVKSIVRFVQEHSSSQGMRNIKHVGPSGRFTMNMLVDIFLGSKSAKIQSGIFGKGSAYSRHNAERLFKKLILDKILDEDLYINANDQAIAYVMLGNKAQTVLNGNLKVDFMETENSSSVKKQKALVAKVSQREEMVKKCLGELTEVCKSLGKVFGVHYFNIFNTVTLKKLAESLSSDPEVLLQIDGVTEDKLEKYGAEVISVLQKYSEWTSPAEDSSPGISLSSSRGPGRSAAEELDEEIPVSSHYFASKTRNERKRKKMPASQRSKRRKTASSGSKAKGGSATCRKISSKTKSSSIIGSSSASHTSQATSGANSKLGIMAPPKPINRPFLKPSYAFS
LMNA splice mod – qHTS Assay for Modulators of Lamin A Splicing. HeLa LMNA splicing GFP/RFP minigene ratio, 48 h. Potency, µM (doses to about 46.1 µM), without a hit: at the top dose ratio change, negative = inhibition, hits mostly inhibitors. 200,000 compounds, 0.01% hits. AID 1487, 2009; active means well fitted inhibition curve with a large enough effect in the signal ratio, with a control signal flat, not every such curve was filed as active; inconclusive means small, poorly fitted or top-dose-only effect, or effect the other way, or a change in a side signal; the % refers to the signal ratio
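S3 HeLa cells stably expressing lamin A-EGFP splicing minigene plus DsRed2, 600 cells/well, 48 h compound exposure at 37C. Laser-scanning cytometry; analysed as GFP (500-530 nm)/RFP (575-640 nm) total intensity ratio; 0.5% DMSO vehicle.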
APEX1 inh – qHTS Assay for Inhibitors of the Human Apurinic/apyrimidinic Endonuclease 1 (APE1); recombinant APE1, TAMRA/BHQ-2 abasic DNA cleavage fluorescence; Potency, µM (highest dose often 65.8 µM), without a hit: top-dose activity change, negative = inhibition, actives largely listed as inhibitors; 350,000 compounds, 0.35% hits; AID 2517, 2012;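 further: plate controls were vehicle for no effect and reference inhibitor for full effect; nearly all actives have a fitted effect of over 55% in size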
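Measures dequenching upon AP-site incision of a 5'-TAMRA/3'-BHQ-2 THF-containing duplex, 50 nM; human APE1 0.75 nM after 15 min room-temperature exposure to compound; kinetic three-point read at one-minute spacing.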
RECQ1 inh – qHTS Assay for Inhibitors of RecQ-Like Dna Helicase 1 (RECQ1); ATP-dependent DNA helicase Q1 (Homo sapiens), P46063; RECQ1 DNA unwinding, red fluorescence kinetic read; Potency, µM (highest dose often 57.3 µM), for inactives: at the highest dose activity, negative = inhibition, usual class: inhibitors; 240,000 compounds, 0.54% hits; AID 2549, 2010;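 further: plate controls were vehicle for no effect and no enzyme for full effect; nearly all actives have a fitted effect of over 30% in size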
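RECQ1T1 50 nM; forked duplex (20 bp + 30-nt ss tails) 200 nM, ATP 2 mM final; pH 8.0, 2 mM MgCl2, 2.5 ug/ml poly(dI-dC); 15 min compound preincubation; discontinuous kinetic read over 2 h at RT.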
KAT2A inh – qHTS Assay for Inhibitors of GCN5L2; Histone acetyltransferase KAT2A (Homo sapiens), Q92830; GCN5L2 HAT assay, ThioGlo1 CoA-SH fluorescence; Potency, µM (titrated, usually from 58.9 µM), without a hit: at the top dose activity change, negative = inhibition, actives largely listed as inhibitors; 390,000 compounds, 0.21% hits; AID 504327, 2011
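ThioGlo1-coupled HAT assay: 20nM GCN5L2, 70uM acetyl-CoA, 75uM H3(1-25) peptide, pH 7.5. Fluorescence read at 340/540nm at start and after 20 min at room temperature.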
TDP1 block – qHTS Assay for Inhibitors of Tyrosyl-DNA Phosphodiesterase (TDP1) | Tyrosyl-DNA phosphodiesterase 1 (Homo sapiens), Q9NUW8 | recombinant TDP1, AlphaScreen DNA substrate cleavage | Potency, µM (doses to about 130 µM), without a hit: at the highest dose activity change, negative = inhibition, hits mostly inhibitors | 350,000 compounds, 0.28% hits; further: nearly all actives have a fitted effect of over 40% in size
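Here, a 5' biotin and 3' phosphotyrosine-FITC DNA oligonucleotide reports Tdp1 activity: intact substrate bridges AlphaScreen beads, while cleavage leaves a 3' phosphate and drops signal. All incubations at room temperature.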
* hit, by the source's call; i = inactive; ? = inconclusive; / = no result given; ! = a repeat was not active; [ ] = dose if it differs, or a comment. Unless noted, the call rests on the fitted dose curve; in most records, active means well fitted curve in the direction sought with a large enough effect; inconclusive means small, poorly fitted or top-dose-only effect, or another doubt; inactive means no such curve, though single readings can be large; an effect the other way counts as inactive or inconclusive. Unless noted, on the % scale 0 is the no-effect control and ±100 the full control effect; potency means the concentration at half of the fitted maximal effect.

SMILES	BLM inh	LMNA splice mod	APEX1 inh	RECQ1 inh	KAT2A inh	TDP1 block
Cc1cc(C)c2c(n1)sc1c(O)cc(=O)[nH]c12	?	16%	?	-4%	-10%	22µM*
Nc1ccc(S(=O)(=O)NCC(=O)OC2CCOC2=O)cc1[N+](=O)[O-] (configuration not stated)	/	/	?	/	-6%	25µM*
O=C(O)c1cc(-c2ccco2)nc2cc3ccccc3cc12	23%	/	?	28µM*	-12%	/
CCc1c(C(=O)NCCc2ccc(N3CCCCC3)cc2)[nH]c2ccc(Cl)cc12	/	/	/	/	-12%	/
Clc1ccc(C(c2ccccc2Cl)C(Cl)Cl)cc1 (configuration not stated)	-2%	?	-19%	-8%	-11%	10%
O=C(COC(=O)CNC(=O)c1cccc([N+](=O)[O-])c1)Nc1cccc(S(=O)(=O)N2CCCCC2)c1	1%	1%	-6%	-1%	-4%	3%
COCCn1c(=NC(=O)c2ccc(S(=O)(=O)N3CCc4ccccc4C3)cc2)sc2cc(S(N)(=O)=O)ccc21	-7%	-3%	11%	-10%	-13%	11%
CC(=O)NC1C(=O)N=C(SCC(=O)NCc2ccccc2)NC1=O (configuration not stated)	6%	4%	9%	0%	0%	25µM*
c1ccc(CNCc2nnc(-c3cc4ccccc4[nH]3)s2)cc1	/	/	/	/	/	0%
CCn1cc(C(=O)O)c(=O)c2cc(F)c(N3CCN(C(=S)Nc4ccc(OC)cc4)CC3)cc21	-5%	/	-1%	4%	1%	/
CC(CSC(=O)c1ccccc1)C(=O)N1C[C@@H](Sc2ccccc2)C[C@H]1C(=O)O (some centres not stated)	6%	/	/	/	0%	/
CCOc1cccc(=O)c2c(C)n(CC(=O)c3ccccc3)c(C)c12	-12%	/	0%	i	-8%	9%
Cc1c(Cc2ccccc2)c(=O)oc2cc(O)ccc12	-8%	/	0%	0%	-6%	1%
CC1Cc2cc(C(=O)O)ccc2O1 (configuration not stated)	-2%	0%	-12%	10%	0%	?
CC(C)(C)n1ncc2c(=O)n(Cc3cccc(C(F)(F)F)c3Cl)cnc21	/	/	-1%	/	/	/
CN1/C(=C\C=C2/SC(=S)NC2=O)C(C)(C)c2ccccc21	?	-9%[46 µM]	25µM*	32µM*	16%	6%
CCCn1nc2cc(C(=O)NC3CCCc4ccccc43)ccc2c1OCC (configuration not stated)	-3%	4%	1%	-5%	10µM*	-4%
COc1ccc(CNc2ncnc3ccc(-c4c(C)noc4C)cc23)c(OC)c1	-2%	2.8µM*	0%	-6%	-10%	/
COc1cccc(CN2C(=O)C3CCCN3c3ccc(S(=O)(=O)N4CCOCC4)cc32)c1 (configuration not stated)	-4%	3%	15%	28µM*	-2%	4%
CSc1nc(=S)c2[nH]c(=S)[nH]c2[nH]1	-4%	/	0%	10%	3.2µM*	0%
Cc1ccc(/C=C2/SC(=S)N(C3CCCCC3)C2=O)o1	0%	/	78%	/	-5%	10%
Cc1c(Br)c(=O)oc2c(Br)c(O)c(O)cc12	7.9µM*	?	3%	i	-2%	5%
CN(C)c1cccc(S(=O)(=O)N2CCN(S(=O)(=O)c3ccc4c(c3)OCCO4)CC2)c1	/	/	/	/	/	-3%
COc1cc(/C=C2/C(=O)c3cccc([N+](=O)[O-])c3C2=O)c(Br)cc1O	-19%	?	?	25µM*	?	1%
Fc1cccc2sc(Nc3nc4cc5c(cc4s3)OCO5)nc12	2%	?	27%	-6%	-7%	8%
C[n+]1cc2c3c(ccc2c2ccc4cc5c(cc4c21)OCO5)OCO3	-2%	?	1%	1%	16µM*!	14%
Nc1ccccc1NC(=O)c1ccc(CNC(=O)OCc2cccnc2)cc1	0%	/	-7%	-13%	0%	10%
Cc1ccc(C(c2cc(Cl)c3cccnc3c2O)N2CCN(C)CC2)cc1 (configuration not stated)	-20%	/	-23%	/	32µM*	/
